Laboratory results: PubChem BioAssay
The source made the active and inactive calls.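 How the source made its calls, unless noted: active means visual image review flags a hit and inhibition of aggregation exceeds 20%; inconclusive means visual hit but inhibition at or below 20%; inactive means no hit on visual image review.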

Key:
[1] = inhibitors of TNFa-induced NFkB p65 translocation, primary screen, imaging, HUVEC, MLSMR starter and 10KST1 sets (AID 438;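 active means inhibition above 20% together with a positive visual image hit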;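 further: compound added about 3h40 before a 20 min TNFalpha stimulation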;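 on inhibition: signal is the nuclear over cytoplasmic p65 intensity ratio per well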); details: HUVEC TNFa-induced p65 nuclear translocation; cell count: measured here: nuclei count (cytotoxicity indicator), at 2.08 µM; inhibition: at 2 µM, stronger effect = higher value, 0% TNFa-plus-vehicle, 100% no-TNFa wells
[2] = reduction of polyQ htt aggregates in cells – imaging, exon1htt(103Q)mCFP cells, high-content imaging, primary screen (AID 483); details: exon1htt(103Q)mCFP cell line, aggregate imaging, at 2 µM; inhibition of aggregation: stronger effect = higher value; nuclei count: measured here: cell count, toxicity;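 further: compound exposure lasted 3 days before fixation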;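 on nuclei count: percent of the per-plate median nuclei count of sample wells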
[3] = endothelial E-selectin expression blockers – imaging, HUVEC, immunofluorescence, MLSMR starter and 10KST1 sets, primary screen (AID 487;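 active means visually confirmed hit in the image check and inhibition above 20%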;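 on inhibition: signal is fraction of cell area covered by stained E-selectin grains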;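 on nuclei count: 100% = median nuclei count of all wells on the same plate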); details: HUVEC TNFalpha-induced E-selectin immunofluorescence imaging, at 2 µM; inhibition: stronger effect = higher value; nuclei count: measured here: cell number, toxicity
[4] = molecular target: Voltage-gated potassium channel subunit beta-2 (Rattus norvegicus) (UniProt P62483); assay: inhibitors of rat Kvbeta2 reductase activity – biochemical, NADPH fluorescence, primary screen (AID 622;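 active means fluorescence slope higher than the sample average by over 3 SD, cut at about -0.22 in these data, passing the limit was not always enough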;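 further: slope of raw intensity against log time taken from 70 to 1610 s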); details: recombinant KvBeta, 4-cyanobenzaldehyde reduction, at 10 µM, stronger effect = higher value
Chain of Voltage-gated potassium channel subunit beta-2 (Rattus norvegicus) (P62483 whole entry, looked up): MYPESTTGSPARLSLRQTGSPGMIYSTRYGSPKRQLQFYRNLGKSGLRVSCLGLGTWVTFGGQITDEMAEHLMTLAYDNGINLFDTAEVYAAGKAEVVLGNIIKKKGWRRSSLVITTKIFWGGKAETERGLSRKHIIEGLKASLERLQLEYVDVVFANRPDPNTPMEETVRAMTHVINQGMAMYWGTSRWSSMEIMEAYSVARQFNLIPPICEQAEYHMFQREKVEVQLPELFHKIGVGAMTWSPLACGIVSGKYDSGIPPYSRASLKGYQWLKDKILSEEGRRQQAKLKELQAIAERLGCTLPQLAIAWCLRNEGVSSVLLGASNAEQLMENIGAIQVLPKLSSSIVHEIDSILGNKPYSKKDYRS

[5] = molecular target: Voltage-gated potassium channel subunit beta-2 (Rattus norvegicus) (UniProt P62483); assay: enhancers of rat Kvbeta2 NADPH turnover – biochemical, NADPH fluorescence, primary screen (AID 623;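 active means NADPH fluorescence slope more negative than the mean of all samples by about 3 SD, 99.7% confidence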;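 further: fluorescence intensity change per second fitted from 20 to 320 s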); details: Recombinant KvBeta, NADPH fluorescence decrease slope, 10 min; at 10 µM; stronger effect = lower value
[6] = molecular target: Alpha-2C adrenergic receptor (Homo sapiens) (UniProt P18825); assay: compounds altering alpha2C-coupled GIRK flux – cell-based, HEK293 alpha2C/GIRK1/2, thallium flux, primary screen (AID 624;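 active means fluorescence slope after compound addition differing from the mean of all screened samples at 99.7% confidence, in either direction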;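 further: slope of fluorescence ratio to pre-addition baseline per second over 15 to 24 s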); details: thallium flux BTC fluorescence, at 10 µM, actives lie on both sides
Chain of Alpha-2C adrenergic receptor (Homo sapiens) (P18825 whole entry, looked up): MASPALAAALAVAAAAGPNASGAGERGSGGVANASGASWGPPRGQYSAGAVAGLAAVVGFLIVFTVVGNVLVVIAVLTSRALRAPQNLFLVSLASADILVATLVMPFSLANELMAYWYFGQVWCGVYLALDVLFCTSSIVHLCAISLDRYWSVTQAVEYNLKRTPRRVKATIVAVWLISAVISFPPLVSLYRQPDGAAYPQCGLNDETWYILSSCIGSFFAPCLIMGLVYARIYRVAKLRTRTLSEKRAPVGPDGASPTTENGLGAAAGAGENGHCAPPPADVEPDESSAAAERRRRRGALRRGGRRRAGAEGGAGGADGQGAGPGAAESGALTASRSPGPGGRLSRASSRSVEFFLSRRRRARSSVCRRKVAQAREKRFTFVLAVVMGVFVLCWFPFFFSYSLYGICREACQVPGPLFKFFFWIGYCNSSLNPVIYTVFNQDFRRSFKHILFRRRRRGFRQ

[7] = blockers of RIG-like receptor reporter activation – cell-based, Sendai virus stimulus, luciferase, 10K MLSCN set, TLR/RLR signaling modifier project, primary screen (AID 602276;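 active means inhibition at or above 50% at 10 µM; inactive means inhibition below 50%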;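 further: firefly luciferase from ISG56 promoter only with Renilla not read in this screen; 0% = Sendai virus plus DMSO and 100% = medium plus DMSO without virus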); details: HEK293 RL24 IRF3 luciferase reporter, at 10 µM, stronger effect = higher value
[8] = TLR3 IRF3 reporter activation blockers – cell-based, poly I:C stimulus, luciferase, 10K MLSCN set, primary screen (AID 602277;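 active means inhibition of the reporter signal at or above 50%; inactive means inhibition below 50%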); details: HEK293-TLR3 RL24 IRF3 luciferase reporter, at 10 µM, stronger effect = higher value

Row | Compound | cell count [1] | inhibition [1] | inhibition of aggregation [2] | nuclei count [2] [%] | inhibition [3] | nuclei count [3] [%] | fluorescence slope [4] | NADPH fluorescence slope [5] | slope [6] | inhibition [7] | inhibition [8]
1 | COC(=O)c1ccccc1NC(=O)c1ccc(COc2ccccc2)o1 | 845 | -8.3% (inactive) | 6.6% (inactive) | 113 | -19.3% (inactive) | 114 | -0.63 (inactive) | -3.5e-05 (inactive) | 0.00572 (inactive) | -25.9% (inactive) | -60.3% (inactive)
2 | Brc1ccccc1-c1nc(-c2ccccc2)no1 | 428 | 2.3% (inactive) | -23% (inactive) | 94 | -25.4% (inactive) | 114 | -0.45 (inactive) | 2.8e-05 (inactive) | 0.00389 (inactive) | -15.5% (inactive) | -39.8% (inactive)
3 | CCN1C(=O)CC(C(=O)Nc2ccc(F)cc2)SC1=Nc1ccc2c(c1)OCO2 (centres undefined) | 551 | -28.9% (inactive) | 1.1% (inactive) | 110 | 1.8% (inactive) | 124 | -0.504 (inactive) | -3.2e-05 (inactive) | 0.00494 (inactive) | 18.1% (inactive) | 21.5% (inactive)
4 | Cc1nc2ccc(CCO)cc2s1 | 419 | 8% (inactive) | 2.9% (inactive) | 93.2 | -162% (inactive) | 112 | -0.652 (inactive) | 3.1e-05 (inactive) | 0.00546 (inactive) | 5.43% (inactive) | 4.05% (inactive)
5 | COC(=O)c1ccc(NC(=O)Cn2nnc3ccccc32)cc1 | 445 | -10.2% (inactive) | 8.3% (inactive) | 134 | -8.2% (inactive) | 134 | -0.377 (inactive) | -5.8e-05 (inactive) | 0.0057 (inactive) | -21.8% (inactive) | -69.7% (inactive)
6 | COc1ccc(-c2cc3ccc(OCc4nn[nH]n4)cc3oc2=O)cc1 | 399 | -17.5% (inactive) | 5.4% (inactive) | 81.6 | -24.5% (inactive) | 84.5 | -0.00551 (active) | 1.1e-06 (inactive) | 0.00437 (inactive) | 8.69% (inactive) | -13% (inactive)
7 | Cn1nc(C(=O)NC2CCCCCC2)ccc1=O | 348 | -4.6% (inactive) | 14% (inactive) | 105 | -2.2% (inactive) | 121 | -0.608 (inactive) | -2.1e-05 (inactive) | 0.00579 (inactive) | 9.51% (inactive) | 11.7% (inactive)
8 | CC(=O)NCC(=O)N(Cc1ccco1)C1(C(=O)NC2CCCCC2)CCCCC1 | 571 | 5.7% (inactive) | 19.5% (inactive) | 132 | -9.3% (inactive) | 128 | -0.538 (inactive) | -4.2e-05 (inactive) | 0.00597 (inactive) | 9.16% (inactive) | 19.2% (inactive)
9 | Cc1nc(N)[nH]c(=O)c1CCC(=O)OCC(C)C | 587 | -22.7% (inactive) | 5.9% (inactive) | 80 | -61.2% (inactive) | 97 | -0.507 (inactive) | -4.8e-06 (inactive) | 0.00627 (inactive) | 6.72% (inactive) | 32.1% (inactive)
